Screening data: PubChem BioAssay, National Center for Advancing Translational Sciences (NCATS)
aSyn yeast inh: qHTS of alpha-syn Inhibitors | Yeast expressing alpha-synuclein, growth rescue, BacTiter-Glo, 24 h | 370,000 tested, 0.14% active | Potency, µM (series often up to 46.1 µM), actives largely listed as activators; further: nearly all actives have a fitted effect of over 65% in size
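Screening used galactose-induced yeast with toxic alpha-synuclein levels, exposed to compound for 24 hr at 30 deg C. Cell growth, read with BacTiter-Glo luminescence, gave the measured signal.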
MmCpn inh: Inhibitors of TCP-1 ring complex (TRiC) of Methanococcus maripaludis (MmCpn): qHTS | purified Mm-Cpn ATPase, ADP Transcreener TR-FRET | Potency, µM (top dose mostly 76.9 µM), hits mostly inhibitors | Chaperonin Mm-Cpn (Methanococcus maripaludis) | 330,000 tested, 0.031% active; further: nearly all actives have a fitted effect of over 80% in size
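Inhibition of chaperonin ATP hydrolysis is measured as reduced ADP production, detected by competitive TR-FRET in which signal falls with ADP. Final enzyme 25 nM and ATP 10 uM, reacted 30 min at 37°C.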
Abeta rescue: qHTS for compounds that reverse cellular toxicity of Amyloid beta (A-beta) peptide in yeast: Primary Screen; yeast expressing A-beta42, growth rescue, OD600, 48 h; response scale: 0% DMSO, 100% iron-clioquinol control; 410,000 tested, 0.063% active; Potency, µM (top dose mostly 46.1 µM), actives largely listed as activators; further: nearly all actives have a fitted effect of over 55% in size
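Growth rescue measured by 600 nm absorbance after 48 h yeast culture at 30 C with compound. Values normalized between DMSO and an equimolar ferric chloride plus clioquinol control.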
TDP43 rescue: qHTS of TDP-43 Inhibitors; TDP-43 expressing yeast growth rescue, BacTiter-Glo, 24 h; Potency, µM (top dose mostly 46.1 µM), usual class: activators; 410,000 tested, 1.8% active; further: nearly all actives have a fitted effect of over 50% in size
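Galactose-induced TDP-43 yeast, OD600=0.02, compound pinned; 24 hr, 30 deg C; BacTiter-Glo luminescence for growth. Inhibitors of TDP-43 toxicity read as activators.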
ClpP mod: qHTS Assay for Activators of ClpP; ATP-dependent Clp protease proteolytic subunit (Bacillus subtilis (strain 168)), P80244; Potency, µM (doses to about 57.5 µM); AID 651965, 2013; purified B. subtilis ClpP, FRET peptide cleavage, 20 min; 340,000 tested, 1.9% active; active means well fitted falling curve with a large enough effect; inconclusive means small, poorly fitted or top-dose-only effect; inactive means no such curve, though single readings can be large or run the other way; further: the source files actives as falling curves though it sought activators and does not explain the sign; nearly all actives have a fitted effect of over 65% in size
Target sequence (P80244 whole entry, looked up): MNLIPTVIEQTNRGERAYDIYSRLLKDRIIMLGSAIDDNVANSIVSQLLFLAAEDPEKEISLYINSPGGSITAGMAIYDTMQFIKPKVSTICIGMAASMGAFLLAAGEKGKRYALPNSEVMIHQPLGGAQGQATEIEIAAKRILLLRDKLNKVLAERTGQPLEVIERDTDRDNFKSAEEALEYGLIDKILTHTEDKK
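Buffer: 100 mM Tris/HCl pH8, 100 mM KCl, 0.05% low protease BSA, 2.5% glycerol, 0.01% Tween-20. ClpP 10 microg/mL final; 20 min RT; delta FRET normalized to ADEP and DMSO controls.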
FUS suppressor: qHTS for Suppressors of FUS Proteinopathy: Primary screen using FUS-linked yeast assay. S. cerevisiae FUS-expressing, growth rescue, OD600, 24 h. Potency, µM (doses to about 76.6 µM), hits mostly activators. 390,000 tested, 0.24% active; further: nearly all actives have a fitted effect of over 55% in size
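Cultures pregrown in 2.5% raffinose medium are shifted to minimal medium containing 2% galactose to express toxic FUS. Compounds are tested at several concentrations. After 24hr at 30C, growth is quantified at 600 nm absorbance.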
Of the large screens only hits and unclear results are named; the others gave an inactive call; ! = not active in a repeat. Sampled rows, rich in hits. Any-hit rate of the full collection: about 3.6%. Unless noted, the call rests on the fitted dose curve; in most records, active means well fitted curve in the direction sought with a large enough effect; inconclusive means small, poorly fitted or top-dose-only effect, or another doubt; inactive means no such curve, though single readings can be large; an effect the other way counts as inactive or inconclusive.

COc1cc2nc(N3CCOCC3)nc(NC3CC3)c2cc1OC	none (no result: MmCpn inh, Abeta rescue, TDP43 rescue, FUS suppressor)
Clc1ccc(-n2ncc3c(NCC4CCCO4)ncnc32)cc1 (stereo not drawn)	TDP43 rescue 11.2µM
Cc1ccc(S(=O)(=O)N(CC(=O)NC2CC2)c2ccc(C)c(Cl)c2)cc1	TDP43 rescue inconclusive, ClpP mod 16µM (no result: FUS suppressor)
COc1ccc(OC)c(NC(=O)CC2SC(=Nc3ccccc3)N(CCc3ccccn3)C2=O)c1 (stereo not drawn)	FUS suppressor 35µM
Cc1cccc2c(=O)n(C(=O)c3ccccc3)c(N)nc12	TDP43 rescue 20µM (no result: MmCpn inh)
CCOc1ccc2nc(N/C(N)=N/C(=S)Nc3ccc(C)c(C)c3)nc(C)c2c1	ClpP mod 25.1µM
COc1ccc2c(c1)CCc1sc(NC(=O)c3ccco3)nc1-2	TDP43 rescue 20µM
Cc1c(C)c2ccc(OCC(=O)N3CCC(C(=O)O)CC3)cc2oc1=O	none
CCOC(=O)CNC(c1ccccc1)c1cc(Br)ccc1NC(=O)c1ccc(Cl)cc1 (stereo not drawn)	none (no result: aSyn yeast inh, MmCpn inh)
CCOc1ccc(S(=O)(=O)N2CCCCC2)cc1NC(=O)C1CCC1	ClpP mod 14.1µM
COc1ccc(N2CC(C(=O)Nc3ccc(NC(C)=O)cc3)CC2=O)cc1 (stereo not drawn)	none (no result: aSyn yeast inh, MmCpn inh)
COc1ccccc1CNC(=O)C(C)n1c(=O)cc(-c2ccccc2)c2c(C)nn(C)c21 (stereo not drawn)	TDP43 rescue 16µM, FUS suppressor inconclusive (no result: aSyn yeast inh, MmCpn inh)
CCCCCn1c(=N)c(S(=O)(=O)c2ccccc2)cc2c(=O)n3ccccc3nc21	none (no result: MmCpn inh)
COc1ccc(-c2cc(CNc3nc4cc(-c5ccccc5C)sc4c(=O)n3C)on2)cc1	ClpP mod inconclusive (no result: MmCpn inh)
N#C/C(=C/c1cccnc1)c1ccccc1	TDP43 rescue inconclusive
O=C(CSc1nnnn1-c1ccccc1)NC1CCCc2ccccc21 (stereo not drawn)	Abeta rescue inconclusive, TDP43 rescue 11µM
COCCNC(=O)C(=O)N/N=C(\C)CC(=O)Nc1ccc(Cl)cc1Cl	ClpP mod 28µM (no result: FUS suppressor)
Cc1ccc(N(CC(=O)Nc2cccc(F)c2)S(=O)(=O)c2cccs2)cc1	TDP43 rescue inconclusive (no result: aSyn yeast inh, MmCpn inh)
CCn1cc(C(=O)OCC(=O)c2cc(C)n(-c3ccc(OC(F)F)cc3)c2C)c(=O)c2ccc(C)nc21	TDP43 rescue 13µM (no result: FUS suppressor)
Cc1ccnc(NC(=O)Cc2ccc([N+](=O)[O-])cc2)c1	none (no result: ClpP mod)
O=C(c1ccc([N+](=O)[O-])cc1)N1CCN=C1SCc1ccccc1	none (no result: ClpP mod)
CSc1ccccc1-c1nnc(-c2ccc(Cl)cc2Cl)o1	ClpP mod 35µM (no result: FUS suppressor)
O=C(O)CCCNc1ccc(S(=O)(=O)Nc2ccccc2C(=O)O)cc1C(=O)O	ClpP mod 15.8µM
COc1ccc(-n2ccn3c(CC(C)(C)CC(=O)O)nnc3c2=O)cc1	none (no result: aSyn yeast inh, MmCpn inh)
COCCn1c(-c2ccc(NC(C)=O)cc2)nc2c1c(=O)[nH]c(=O)n2CC(C)C	Abeta rescue inconclusive (no result: ClpP mod)
CN(C(=O)CSc1cn(CC(=O)N2CCCC2)c2ccccc12)c1ccccc1	none (no result: aSyn yeast inh, MmCpn inh)
O=C(NCCCN1CCN(c2ccc(F)cc2)CC1)c1cc2c(Cl)nc3ccccc3c2s1	none (no result: aSyn yeast inh, MmCpn inh)
CCN(CC)CCCN(c1ccccc1)C1Cc2ccccc2C1	none (no result: MmCpn inh, Abeta rescue, TDP43 rescue, ClpP mod, FUS suppressor)
Cc1ccccc1NC(=O)c1nc(SCc2ccccc2F)ncc1Cl	none (no result: MmCpn inh, Abeta rescue, TDP43 rescue, FUS suppressor)
Cc1nn(C(=O)c2ccccc2F)c(C)c1S(=O)(=O)N1CCOCC1	none (no result: aSyn yeast inh, MmCpn inh)
O=C(Nc1nc2ccc(Cl)cc2s1)c1cccc(N2C(=O)CCC2=O)c1	ClpP mod 35µM
Cc1ccc(Oc2ccc(S(=O)(=O)N3CCOCC3)cc2C(N)=O)c(-n2nc3ccccc3n2)c1	ClpP mod 31.6µM
COC(=O)C1=C(C(=O)OC)C(c2cc(Cl)ccc2O)c2sc(=O)[nH]c2S1 (stereo not drawn)	aSyn yeast inh 14µM
Brc1ccccc1C1CC(c2ccccc2)=Nc2ccccc2N1 (stereo not drawn)	TDP43 rescue 35µM
C#CCOc1ccc(-c2nnc(Nc3ccc(NC(C)=O)cc3)c3ccccc23)cc1	none (no result: aSyn yeast inh, MmCpn inh)
O=C(NCc1ccc2c(c1)OCO2)c1ccc(CS(=O)Cc2cccc(Cl)c2)o1 (stereo not drawn)	none
Cc1ccc(N2CCn3c2nc2c3c(=O)n(C/C=C/c3ccccc3)c(=O)n2C)cc1C	ClpP mod inconclusive (no result: aSyn yeast inh, MmCpn inh)
Cc1cccc(Nc2n[nH]c(=S)s2)c1C	none
COc1cccc(CNC(=O)N2CCc3c(sc4c3CCCC4)C2c2ccc(F)cc2)c1 (stereo not drawn)	FUS suppressor inconclusive (no result: aSyn yeast inh, MmCpn inh)
O=C(OCn1nnc2ccccc2c1=O)c1ccc(S(=O)(=O)N2CCOCC2)cc1	none
Cc1ccc(-n2ncc3c(SCc4cccc(C)c4)ncnc32)cc1	ClpP mod 28.2µM
Cc1c(Cl)cccc1NC(=S)NC1CCCC1	Abeta rescue inconclusive, TDP43 rescue 20µM
Cc1ccc2nc(-c3cccnc3)oc2c1	aSyn yeast inh inconclusive, ClpP mod 1.4µM!
Cc1ccc(-n2ncc3c(NCCCn4ccnc4)ncnc32)cc1	none (no result: aSyn yeast inh, MmCpn inh)
O=C(c1ccco1)n1nc(NCc2ccccc2)nc1NCc1ccccc1	TDP43 rescue 10µM
CC1(C(=O)NCc2ccc(C(F)(F)F)cc2)CCN1Cc1c(F)cccc1F (stereo not drawn)	none (no result: MmCpn inh)
